The panel holds about 83,000 compounds, 20% with a hit somewhere; the sample as a whole holds those more often.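 For each line, cells grew in 96-well plates with the test compound present at a single concentration for 48 hours.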 A number with no mark means an inactive call. Active and inactive are the calls of the source. The calls were made as follows: active = growth percent below 10; inactive = the rest.
Legend:
Assay in all cases: NCI-60 one-dose screen, 48 h (100 = growth as untreated, 0 = no growth, -100 = all killed)
Conditions in all cases: 10 µM unless noted
SK-MEL-2 melanoma = test system: SK-MEL-2 melanoma
EKVX NSCLC = test system: EKVX NSCLC
SN12C renal = test system: SN12C renal
TK-10 renal = test system: TK-10 renal
ACHN renal = test system: ACHN renal
CAKI-1 renal = test system: CAKI-1 renal
A498 renal = test system: A498 renal
CCRF-CEM leukemia = test system: CCRF-CEM leukemia
MOLT-4 leukemia = test system: MOLT-4 leukemia
SR leukemia = test system: SR leukemia
RPMI-8226 leukemia = test system: RPMI-8226 leukemia
OVCAR-5 ovarian = test system: OVCAR-5 ovarian
OVCAR-4 ovarian = test system: OVCAR-4 ovarian
SK-OV-3 ovarian = test system: SK-OV-3 ovarian
IGROV1 ovarian = test system: IGROV1 ovarian
OVCAR-3 ovarian = test system: OVCAR-3 ovarian
HS 578T breast = test system: HS 578T breast
NCI/ADR-RES ovarian = test system: NCI/ADR-RES ovarian
OVCAR-8 ovarian = test system: OVCAR-8 ovarian

| SMILES | growth (SK-MEL-2 melanoma) | growth (EKVX NSCLC) | growth (SN12C renal) | growth (TK-10 renal) | growth (ACHN renal) | growth (CAKI-1 renal) | growth (A498 renal) | growth (CCRF-CEM leukemia) | growth (MOLT-4 leukemia) | growth (SR leukemia) | growth (RPMI-8226 leukemia) | growth (OVCAR-5 ovarian) | growth (OVCAR-4 ovarian) | growth (SK-OV-3 ovarian) | growth (IGROV1 ovarian) | growth (OVCAR-3 ovarian) | growth (HS 578T breast) | growth (NCI/ADR-RES ovarian) | growth (OVCAR-8 ovarian) |
| --- | --- | --- | --- | --- | --- | --- | --- | --- | --- | --- | --- | --- | --- | --- | --- | --- | --- | --- | --- |
| S=c1[nH]cccc1-c1nnc2n1Nc1nc3ccc(Cl)cc3cc1CS2 | 96.1% | 93.1% | 102% | 111% | 101% | 81.8% | 107% | 100% | 92.3% | 85.6% | 98.1% | 95.3% | 101% | 94.3% | 90.1% | 105% | 89.3% | 99.3% | – |
| O=C(N/N=C/c1cccc(O)c1)c1ccccc1Nc1cccc(C(F)(F)F)c1 | 111% | 69.9% | 93.5% | 97.5% | 95.4% | 36.9% | 92.3% | 3.83% (active) | – | – | 87.5% | 92.3% | 58.9% | 78.4% | 95.3% | 62.1% | 91.8% | 83.4% | 75% |
| CCN(CC)S(=O)(=O)c1cccc([N+](=O)[O-])c1 | 93% | 98.7% | 100% | 90% | 109% | 91.3% | 73.2% | 102% | 105% | 103% | 93.2% | 109% | 95.4% | 86.9% | 107% | 108% | 97.9% | 103% | 85.7% |
| C[C@H]1[C@H](C)CC[C@]2(CO)CC[C@]3(C)C(=CC[C@@H]4[C@@]5(C)Cc6c([nH]c7ccccc67)C(C)(C)[C@@H]5CC[C@]43C)[C@H]12 | 85.2% | 75.5% | 55.6% | 86.3% | 60.8% | 73.2% | – | – | 67% | 75.8% | 83.7% | 116% | 89.8% | 96.9% | 88.8% | 87.4% | 74.6% | 90.6% | – |
| CCCCOc1ccc(/C=N/Nc2cc(C)nc3ccc(Cl)cc23)cc1 | 67.6% | 60% | -81.6% (active) | 36.8% | -95.5% (active) | 35.1% | – | -5.7% (active) | -36.9% (active) | -20.8% (active) | -31.6% (active) | 88.9% | 5.29% (active) | 79.5% | -71.6% (active) | -76.7% (active) | 47.7% | 58.7% | -58.5% (active) |
| COc1ccc(C(O)c2cc3c(N)c(C(=O)Nc4ccc(Cl)cc4)sc3nc2C)cc1 (stereo not drawn) | 37.1% | 37% | 34.6% | 42.4% | 35.6% | 25.2% | -5.66% (active) | 8.15% (active) | 15.5% | -9.53% (active) | 5.22% (active) | 46.8% | 38.4% | 32.1% | 33% | -35.7% (active) | 7.82% (active) | 16% | 30.6% |
| COc1ccc(/C=C2\COc3ccc(-c4ccccc4)cc3C2=O)cc1O | -29.6% (active) | 105% | 30.8% | 67.7% | 47.3% | 126% | 55.6% | -30.6% (active) | -18.2% (active) | -10.8% (active) | -21.6% (active) | 53.7% | 80.5% | 57.6% | 7.03% (active) | 2.7% (active) | -1.69% (active) | 22.6% | 13.1% |
| O=C(CNCCO)Nc1ccc2ncnc(Nc3ccc(OCc4cccc(F)c4)c(Cl)c3)c2c1 | 98.2% | 42.6% | 51.6% | 56% | 38% | 63.3% | 69% | 80.4% | 78.5% | 12.9% | 88.2% | 85.5% | 93.8% | 16.4% | 33.6% | 72.7% | 103% | 90.1% | 80.4% |
| O=C(Nc1ccc(Nc2ncccn2)cc1)NC1C=c2ccccc2=CC1 (stereo not drawn) | 102% | 106% | 92.5% | 112% | 105% | – | 96.9% | 90% | 87.5% | 98.1% | 100% | 108% | 111% | – | 106% | 107% | 100% | 106% | 98.1% |
| COc1cc(C(=O)/C=C/c2c(C)n([O-])c3ccc(Cl)cc3[n+]2=O)cc(OC)c1OC | 59.6% | 80.9% | 56.3% | 46.1% | 53.5% | – | 100% | -30.6% (active) | 6.41% (active) | -5.8% (active) | -35.2% (active) | – | 70.7% | 87.3% | -30.3% (active) | 23.2% | 86.3% | 39% | 23% |
| COc1ccc(C2CC(c3cccc(Nc4ccncc4)c3)=NN2c2cc(Cl)cc(Cl)c2)cc1 (stereo not drawn) | 91.1% | 81.9% | 70.8% | 63.2% | 51.7% | 33.3% | 95.7% | 7.35% (active) | -2.82% (active) | 2.77% (active) | 14.9% | 82.5% | 28.2% | 75% | 17.3% | 49% | 56.7% | 66.8% | -31.8% (active) |
| CCn1cc(C2NC(=O)c3ccccc3N2)c2cccc(C)c21 (stereo not drawn) | 2.54% (active) | 29.4% | 23.9% | 33.6% | 26.8% | 32.6% | -17.4% (active) | -3.39% (active) | 10.9% | -18.2% (active) | 6.81% (active) | 19.6% | 25.7% | 32.9% | 14.4% | -44.9% (active) | 7.22% (active) | – | 7.03% (active) |
| CCN(CC)CCCC(C)Nc1cc(-c2cccc(OC(F)(F)F)c2)nc2ccc(N3CCCC3)cc12 (stereo not drawn) | -71.2% (active) | 49.9% | 38.1% | 12.2% | -19.5% (active) | -53% (active) | 29.4% | -22.4% (active) | 2.34% (active) | -31.6% (active) | -37% (active) | 31.1% | 34.8% | 82% | 29.9% | 0.648% (active) | -22.3% (active) | 13.4% | -5.79% (active) |
| CC(=O)c1c[nH]c2ccc(-c3ccnc(Nc4ccc(NC(=O)C5CCCC5)c(CN5CCOCC5)c4)n3)cc12 | -54.3% (active) | -47.3% (active) | -8.98% (active) | 0.0909% (active) | -5.66% (active) | 0.231% (active) | -85.1% (active) | -11.5% (active) | -16.2% (active) | 3.58% (active) | -42.2% (active) | -11.6% (active) | -14% (active) | – | -14.8% (active) | -7.43% (active) | -27.7% (active) | -4.77% (active) | 7.02% (active) |
| CCCCN(CCCC)CCc1c(C)cc(C)c(CCN(CCCC)CCCC)c1O | 1.41% (active) | 14.4% | 22.9% | 37.4% | 29.3% | 39.7% | – | 26.6% | 16.2% | 25.8% | 1.92% (active) | 45.6% | – | 25.5% | 32.9% | 14.7% | 58.3% | 75.7% | 47.5% |
| COc1cc2oc(-c3cccc(C(=O)Nc4ccc(Cl)cc4)c3)cc(=O)c2c(OC)c1OC | 31.4% | 48.2% | 33.2% | 38.6% | 33.2% | 8.22% (active) | – | 28.5% | 36.1% | 8.67% (active) | -18.3% (active) | 57.5% | 60.5% | 33.6% | 25.5% | 43.1% | 33% | 26.2% | 23.5% |
| CCc1c(Nc2ccc(C)cc2)[nH]c(N)nc1=S | 103% | 84.9% | 98.4% | 111% | 98% | 89.8% | – | 107% | 110% | 94.4% | 115% | 98.9% | 107% | 111% | 104% | 119% | 94.8% | 105% | – |
| Cc1[nH]c(C(=O)Nc2ccccc2OCc2cccc(C(=O)NCCN)c2)c(Cl)c1Cl | 107% | 89.1% | 58% | 138% | 101% | 85.6% | – | 25.1% | 40.3% | -15.8% (active) | 30.1% | 104% | 98.1% | 108% | 71.1% | 76.4% | 92.6% | 94.3% | 37.9% |
